Assay outcomes from PubChem.
CendR NRP1 mod: modulators of CendR peptide binding to human neuropilin-1 | O14786 | FAM-RPARPAR peptide binding to NRP-1, fluorescence polarization | AID 602438 | inhibition, % at 25 µM | 360,000 compounds, 0.85% hits;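 active = inhibition or corrected inhibition above about 18%, plus a signal ratio from 0.5 to 1.5, limit read from the data, passing the limit was not always enough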
Target sequence (O14786 whole entry, looked up): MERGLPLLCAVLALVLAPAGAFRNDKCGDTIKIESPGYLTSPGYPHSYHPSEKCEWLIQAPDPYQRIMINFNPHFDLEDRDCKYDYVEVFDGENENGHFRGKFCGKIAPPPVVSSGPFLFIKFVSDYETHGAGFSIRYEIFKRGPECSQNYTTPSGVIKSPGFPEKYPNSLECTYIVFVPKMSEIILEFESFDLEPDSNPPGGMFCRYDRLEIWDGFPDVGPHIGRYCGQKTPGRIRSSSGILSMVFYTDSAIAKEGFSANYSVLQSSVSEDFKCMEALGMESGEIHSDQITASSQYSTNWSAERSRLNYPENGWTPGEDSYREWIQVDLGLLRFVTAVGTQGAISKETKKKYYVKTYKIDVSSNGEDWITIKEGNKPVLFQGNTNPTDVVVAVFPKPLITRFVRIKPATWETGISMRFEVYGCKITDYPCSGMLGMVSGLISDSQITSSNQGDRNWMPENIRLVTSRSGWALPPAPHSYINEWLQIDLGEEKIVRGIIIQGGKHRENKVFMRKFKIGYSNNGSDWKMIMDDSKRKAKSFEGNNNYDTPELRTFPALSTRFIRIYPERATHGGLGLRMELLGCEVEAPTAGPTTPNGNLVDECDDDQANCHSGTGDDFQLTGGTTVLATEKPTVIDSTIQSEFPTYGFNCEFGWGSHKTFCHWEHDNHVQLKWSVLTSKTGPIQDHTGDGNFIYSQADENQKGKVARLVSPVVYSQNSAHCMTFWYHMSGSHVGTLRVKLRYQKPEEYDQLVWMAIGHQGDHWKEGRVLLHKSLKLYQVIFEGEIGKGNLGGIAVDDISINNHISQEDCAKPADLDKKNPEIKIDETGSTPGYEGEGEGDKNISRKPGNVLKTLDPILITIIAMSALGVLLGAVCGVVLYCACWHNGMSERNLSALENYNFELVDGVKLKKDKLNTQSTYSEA
A3G deaminase: blocks human APOBEC3G single-stranded DNA deamination. 330,000 compounds, 0.28% hits. inhibition, % at 20 µM. AID 493012. recombinant A3G, ssDNA deamination FAM/TAMRA fluorescence;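 active = inhibition of at least 40% at 20 µM, with no more than 30% in the related APOBEC3A deaminase screen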;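 also: plate controls were DMSO wells with A3G for no effect and wells lacking A3G enzyme for full effect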
ADAM10 inh: inhibitors of human ADAM10; O14672; recombinant ADAM10, EDANS/DABCYL FRET peptide cleavage, 3 h; inhibition, % at 7 µM; 370,000 compounds, 0.62% hits;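 active = inhibition above a per-campaign cutoff equal to the mean of compounds falling between control-based bounds plus 3 SD, cut at about 20% in these data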;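 also: 0% = DMSO wells while the 100% control is not disclosed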
ADAM17 inh: inhibitors of human ADAM17. P78536. recombinant ADAM17, EDANS/DABCYL FRET peptide cleavage. inhibition, % at 6.95 µM. 370,000 compounds, 0.83% hits. AID 720648;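 active = inhibition above the mean of compounds lying between control limits plus 3 SD, set per campaign, cut at about 8.5% in these data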;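 also: 0% = DMSO-only wells as the low control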
APOBEC3A inh: blocks human APOBEC3A ssDNA deamination; P31941; recombinant A3A, FAM/TAMRA ssDNA deamination fluorescence; inhibition, % at 20 µM; 330,000 compounds, 0.41% hits; AID 493011;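 active = at least 40% inhibition at 20 µM here, with at most 30% in a related deaminase screen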;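 also: plate controls were A3A with DMSO for no effect and wells lacking A3A enzyme for full effect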
An asterisk follows results filed as active; i = inactive; . = no result shown. A selection: hits, their analogues and other compounds. The true share with any hit is near 2.4%.

SMILES	CendR NRP1 mod	A3G deaminase	ADAM10 inh	ADAM17 inh	APOBEC3A inh
Oc1ccccc1-c1n[nH]c(=S)n1Cc1ccco1	-3	41*	2	-3	-2
C=CCN(CC=C)C[C@@H]1CSCCS(=O)(=O)N1	.	.	-2	-3	.
Cc1ccc(NC(=O)c2nc[nH]c2C(=O)N2CCC(C)CC2)cc1	-2	-3	3	-2	3
Cc1noc(C)c1COc1ccc(C(=O)OCC(=O)Nc2ccc(C(=O)N(C)C)cc2)cc1	-9	-5	-2	-4	-1
O=C(CNCC(=O)Nc1ccc(F)c(F)c1F)Nc1ccc(F)c(F)c1F	6	-5	18	6	-3
O=C(OCn1nnc2ccccc2c1=O)c1ccc(Br)o1	35*	-3	6	-3	4
Cc1ccc([C@H]2C[C@@H](n3cc(COC(=O)c4ccccc4)nn3)[C@H](O)CN2Cc2cccs2)cc1	-13	.	-4	-3	.
COc1ccc(Oc2c(C=O)c3ccccc3n2C)cc1	26*	-5	-2	0	-3
O=C(N[C@H](C(=O)N1CCC[C@H]1C(=O)NCCc1ccccc1Cl)C1CCCCC1)c1ccc(Cl)c(Cl)c1	.	.	-4	0	.
COc1ccccc1CCn1cnc(-c2ccc(OC)c(OC)c2)c1CC(C)C	.	.	-16	-5	.
COc1ccc(-c2nnc(SCC(=O)NN=C(C)c3cccc4ccccc34)n2-c2ccccc2)cc1	.	.	7	2	.
CCOc1cccc(/C=N\NC(=O)c2cnccn2)c1O	.	.	5	4	.
COc1ccc(CNC(=O)c2ccccc2[N+](=O)[O-])cc1	26*	-8	.	.	0
COc1ccc(C(=O)OCCN2CCN(C3CN(Cc4cn(Cc5cccc(F)c5)nn4)S(=O)(=O)C3)CC2)cc1OC (stereo not given)	.	.	0	-1	.
Cn1c(SCc2nc3ccccc3s2)nnc1-c1cccs1	44*	-4	0	-6	-1
NS(=O)(=O)c1ccc(NC(=S)NC(=O)c2ccc(Br)o2)cc1	-18	0	-6	-6	-2
O=C(O)C1C(C(=O)Nc2ccc(Cl)cc2)C2C=CC1C21CC1 (stereo not given)	28*	-6	2	0	-2
Cc1ccn2c(-c3csc(NCc4ccccc4)n3)c(C)nc2c1	25*	4	-10	-6	-2
Brc1ccc(N/N=C(/N=Nc2nn[nH]n2)c2ccccc2)cc1	42*	2	9	-1	2
C[C@H]1C(=O)N2[C@@H](C[C@]3(c4c[nH]c5ccccc45)c4ccccc4N(S(=O)(=O)c4ccccc4)[C@H]23)C(=O)N1C	.	.	-9	-4	.
O=C(CSc1nnc(-c2cccs2)n1Cc1ccccc1)NCc1ccc2c(c1)OCO2	24*	-7	-4	-6	0
COc1ccc(/C=N\NS(=O)(=O)c2ccc(Cl)cc2)cc1COc1ccccc1[N+](=O)[O-]	24*	-1	4	-1	-2
C=CCN1C(=O)[C@@H](CC(=O)NCc2ccc(C)o2)[C@]2(C(=O)OCC)CCCCC/C=C/12	.	.	1	2	.
O=C1C(C2=C(O)c3ccccc3C2=O)=Nc2ccccc21	39*	-7	-11	-6	-1
O=C(OCc1ccccc1)N1C[C@H](O)[C@H](O)C[C@@H]1c1c(Cl)cccc1Br	20*	.	0	-1	.
SMILES	CendR NRP1 mod	A3G deaminase	ADAM10 inh	ADAM17 inh	APOBEC3A inh
Oc1ccc(/C=N/N2CCN(C3c4ccccc4-c4ccccc43)CC2)cc1	21*	-5	-3	-1	-3
CCN1CCN(Cc2ccc(NC(=O)c3cccc(-c4ccc5nc(NC(=O)C6CC6)sc5n4)c3)cc2C(F)(F)F)CC1	.	.	-22	-1	.
CCCCOc1ccc(C(=O)NC2CCCCN(Cc3ccc(C)cc3)C2=O)cc1 (stereo not given)	.	.	12	3	.
Cc1cccc(N2CC(C(=O)Nc3nnc(SCC(=O)Nc4nccs4)s3)CC2=O)c1 (stereo not given)	-29	-3	1	-7	2
C[C@@H]1ON(C)[C@H]2C[C@H]3c4[nH]c5cccc(-c6ccc7c(c6)OCO7)c5c4CCN3C(=O)[C@@H]12	.	.	-154	-44	.
CCCCCCn1c(-c2ccc(Cl)cc2Cl)csc1=Nc1ccccc1	.	.	0	1	.
CCOC(=O)c1nn(-c2ccccc2)c(=O)c(C#N)c1C	6	1	-22	-10	1
O=C(CSc1nccc(-c2ccc(Br)cc2)n1)NCCc1ccccc1	28*	-2	0	0	-1
CC(=O)N1CC(C)Sc2ccc(S(=O)(=O)NCc3ccccc3Cl)cc21 (stereo not given)	8	-8	-5	1	-6
C=CCN(C(=O)CSc1nc2c(sc3ccccc32)c(=O)n1CCN(CC)CC)c1ccccc1	25*	-5	-230	-99	5
CC(C)OC(=O)c1ccc(NC(=O)c2ccccc2)cc1	35*	-2	0	0	-1
CC(C)C1=CC2C3C(=O)N(c4ccccc4)C(=O)C3C1C(=O)C2(C)O (stereo not given)	.	.	5	0	.
Cc1cc[n+](-c2[nH]c(=O)sc2/C=N/NC([S-])=Nc2ccccc2)cc1C	35*	-7	6	-2	-2
COc1ccc(NS(=O)(=O)c2ccc(C)c(NC(=O)CN3C(=O)NC4(CCCC4)C3=O)c2)cc1	30*	-36	-6	1	-11
O=C(OC1CCOC1=O)C1CCN(S(=O)(=O)c2c(Cl)cccc2Cl)CC1 (stereo not given)	20*	-4	-4	-4	14
CCn1c(=O)c(C(=O)CN2CCN(S(=O)(=O)c3ccccc3)CC2)c(N)n(Cc2ccccc2)c1=O	-7	-11	7	2	8
COc1ccc(S(=O)(=O)Nc2cccc3c2O[C@H](CN(C)C(=O)Nc2ccccc2)[C@@H](C)CN([C@H](C)CO)C3=O)cc1	-13	-4	-13	-6	-3
COc1cc(C(=O)NCC(=O)NNC(=O)CN(C)S(=O)(=O)c2ccc(Cl)cc2)cc(OC)c1OC	27*	-6	7	1	-4
Cc1ccc(S(=O)(=O)N2[C@@H](c3ccc(Cl)cc3)C(C(=O)OC(C)(C)C)=CC[C@H]2c2ccc(Cl)c(Cl)c2)cc1	30*	.	9	8	.
CCOC(=O)c1nn(-c2ccccc2)c(C#N)c1N	39*	1	i	i	3
O=c1[nH][nH]c(-c2ccccc2)c1C=Nc1ccccc1	2	-2	-5	1	2
CC(=O)Nc1cccc(-c2csc(NCc3ccccc3)n2)c1	26*	-5	6	4	-3
CC1CCN(c2c3c(nc4ncnn24)CCCC3)CC1	.	.	0	1	.
O=C1c2oc3ccccc3c(=O)c2C(c2cccnc2)N1CCCN1CCOCC1 (stereo not given)	36*	-7	-28	-5	-3
CCCN(CC(=O)Nc1ccccc1C)C(=O)c1ccc(C2SCCS2)cc1	26*	-8	-5	2	-4
CCc1ccccc1NC(=O)c1ccc(CN2CCC(Cc3ccccc3)CC2)cc1	32*	-1	-3	-4	-1
Oc1ccc2ccccc2c1CN1CCCC1	8	-9	-47	-17	2
O=C(O)c1ccc(NC2=C(Cl)C(=O)c3ccccc3C2=O)cc1	29*	-2	5	3	6
